Source: PubChem BioAssay (NCATS)
Where “and” joins values, the source holds several entries; their conditions need not be identical. Equal entries are not always repeated. Records with an inconclusive call do not appear. Calls of active or inactive are those of the source. Unless noted, no rule for the calls is given here.

Legend:
[1] = qHTS profiling for inhibitors of Plasmodium falciparum (HB3) proliferation (AID 743324; active = well fitted curve in the direction sought with a large enough effect; an effect the other way counts as inactive or inconclusive;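 also: 100% = DMSO vehicle wells and 0% = artemisinin-treated control wells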); conditions: Plasmodium falciparum HB3 blood-stage proliferation; at 28.7 µM (top of the series) unless noted
Outline: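 SYBR Green fluorescence (485 ex/535 em) of lysed cultures, incubated overnight at room temperature in the dark, quantifies parasite DNA. Infected erythrocytes at 0.3% parasitemia and 2.5% hematocrit were exposed 72 h; values normalized to DMSO and 0.29 uM artemisinin controls.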

[2] = qHTS profiling of the MIPE4 collection as inhibitors of Plasmodium falciparum (3D7) proliferation (AID 743344);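 also: scaled between DMSO vehicle wells and 0.29 µM artemisinin as full inhibition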; conditions: P. falciparum 3D7 in erythrocytes, SYBR Green DNA fluorescence, 72 h; at 28.5 µM (top of the series) unless noted
Outline: (§1)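 Parasite DNA was quantified by SYBR Green I fluorescence (ex 485, em 535 nm) after overnight lysis in saponin/Triton buffer at room temperature. Cultures at 0.3% parasitemia and 2.5% hematocrit were first exposed to compound for 72 h at 37 C; signals were normalised to artemisinin (0.29 uM) and vehicle wells.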

[3] = qHTS profiling of the MIPE4 collection as inhibitors of Plasmodium falciparum (DD2) proliferation (AID 743345); conditions: P. falciparum Dd2 in erythrocytes, SYBR Green DNA, 72 h; at 28.5 µM (top of the series) unless noted
Outline: as §1

[4] = qHTS profiling of the MIPE4 collection as inhibitors of Plasmodium falciparum (DD2) proliferation (Rep 2) (AID 743346); conditions: P. falciparum Dd2 in erythrocytes, SYBR Green DNA, 72 h; at 28.5 µM (top of the series) unless noted
Outline: as §1

[5] = qHTS profiling of the MIPE4 collection as inhibitors of Plasmodium falciparum (HB3) proliferation (AID 743347);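 also: plate controls were DMSO vehicle wells for no effect and artemisinin wells for full effect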; conditions: P. falciparum HB3 in erythrocytes, SYBR Green DNA, 72 h; at 28.5 µM (top of the series) unless noted
Outline: as §1

[6] = High-throughput drug toxicity screening in the BPDCN cell line Cal-1 (AID 1224825); conditions: Cal-1 BPDCN cell viability, qHTS; at 45.8 µM (top of the series) unless noted;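 also: cells exposed to compounds for 48 h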
Outline: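 Percent activity derived from CellTiter-Glo luminescence, scaling DMSO to 100% and 9.2 uM final bortezomib to 0%. BPDCN Cal-1 cells (500/well, RPMI plus 10% FBS) incubated with compounds 48 hours at 37C before reading.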

[7] = qHTS assay for measurement of the activity of small molecule inhibitors on Zika virus induced Caspase-3 activity in human iPSC derived neural progenitor cells (hNPCs) (AID 1224857; active = well fitted curve in the direction sought with a large enough effect; an effect the other way counts as inactive or inconclusive; also: % of control where 0% means no effect; nearly all actives have a fitted effect of over 65% in size)
Outline: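 Zika virus (2 FFU/cell) infection of human iPSC-derived NPCs, 6 h, following 1 h compound preincubation. Read-out: Caspase-Glo 3/7 luminescence.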

Row | Compound | remaining proliferation (% of control), lower = more inhibition [1] | parasite growth, % of DMSO control [2] | parasite growth remaining, % of DMSO control (lower = more inhibition) [3] | parasite growth, % of control (lower = inhibition) [4] | growth, % of control [5] | viability (% of control) [6] | Potency [7]
1 | Cc1cc([C@@H](C)Nc2ccccc2C(=O)O)c2nc(N3CCOCC3)cc(=O)n2c1 | 31.4% | 5.01% [at 57.5 µM] | 16.9% [at 57.5 µM] | 7.39% [at 57.5 µM] | 3.82% [at 57.5 µM] | 27.7% [at 92.2 µM] | inactive
2 | Nc1ccc(S(=O)(=O)Nc2ccnn2-c2ccccc2)cc1 |  | 93.3% | 103% | 86.8% |  | 115% | inactive
3 | COc1nc(-c2ccc3c(c2)OCO3)n(-c2ccc(NC(=O)CSc3ccccc3)cc2)n1 | 94.2% | 51.6% | 86.8% | 61.9% | 82% | 116% | inactive
4 | Cc1ccccc1C(C(=O)NC1CCCC1)N(C(=O)Cn1cnc2ccccc21)c1cccc(F)c1 (configuration not stated) | 34.4% | 72.9% | 65.6% | 38% | 97.9% | 102% | inactive
5 | O=S(=O)(N=Cc1c(O)ccc2ccccc12)c1cccs1 | 82.6% | 75.2% | 91.9% | 63.3% | 63.2% | 45.4% | inactive
6 | CCOC(=O)C1=C[C@]2(CC)CCCN3CCc4c(n1c1ccccc41)[C@@H]32 |  | 5.46% and 17.8% | 8.67% and 83.7% | 35.2% and 34.2% | 10% and 13.6% | 2.19% | inactive
7 | CCC(C)(C)C(=O)O[C@H]1C[C@@H](C)C=C2C=C[C@H](C)[C@H](CC[C@@H]3C[C@@H](O)CC(=O)O3)[C@H]21 | 86.8% [at 9.63 µM] | 6.94% | 42% | 13.8% | 3.36% | 59.6% | inactive
8 | O=C(OCC#CCSc1nnc(-c2ccc3ccccc3c2)o1)c1cc2ccccc2s1 | 125% |  |  |  |  |  | 
9 | O=C1CCC(N2C(=O)c3ccccc3C2=O)C(=O)N1 (configuration not stated) |  | 93.4% | 88.8% | 142% |  | 95.9% | inactive
10 | C/C(=C\C(=O)Nc1ccccc1C(=O)O)c1ccc2ccccc2c1 | 114% |  |  |  |  |  | 
11 | CC(c1cc2ccccc2s1)N(O)C(N)=O (configuration not stated) | 109% [at 57.5 µM] | 94.1% | 98.2% | 140% | 101% | 110% | inactive
12 | NCCc1ccc(O)c(O)c1 |  | 74.8% | 20.2% | 39.7% | 53.9% | 25% | 
13 | Cc1cc(-c2nnc3n2CCCCC3)c(C)n1-c1ccc(F)cc1 | 0.91% |  |  |  |  |  | 
14 | CN([C@@H](Cc1ccc(OS(=O)(=O)c2cccc3cnccc23)cc1)C(=O)N1CCN(c2ccccc2)CC1)S(=O)(=O)c1cccc2cnccc12 | -0.274% and -0.52% | 5.27% | 6.98% | 12.9% | 4.99% |  | 
15 | Cc1cn[nH]c1 |  | 5.44% | 10% |  |  | 55.7% | inactive
16 | OCCC#Cc1nc(-c2ccc(F)cc2)c(-c2ccncc2)n1CCCc1ccccc1 | 7.5% | 15% | 21.2% | 15.5% |  | 18.4% | 
17 | O=C(Nc1nc2ccccc2n1CCN1CCOCC1)c1cccc([N+](=O)[O-])c1 |  |  |  | 17.9% |  | 4.89% | 
18 | O=C(O)COCCN1CCN(C(c2ccccc2)c2ccc(Cl)cc2)CC1 (configuration not stated) |  | 82.3% | 104% | 72.8% | 91% | 124% | inactive

Row | Compound | remaining proliferation (% of control), lower = more inhibition [1] | parasite growth, % of DMSO control [2] | parasite growth remaining, % of DMSO control (lower = more inhibition) [3] | parasite growth, % of control (lower = inhibition) [4] | growth, % of control [5] | viability (% of control) [6] | Potency [7]
19 | N[C@@H]1CONC1=O |  | 398% | 120% |  |  | 97.9% | inactive
20 | CC(C)(Sc1ccc(CCN(CCCCC2CCCCC2)C(=O)NC2CCCCC2)cc1)C(=O)O | 92.7% | 65.2% | 91.6% | 51.8% | 78.8% | 7.76% | 
21 | Cc1cnc(Nc2ccc(OCCN3CCCC3)cc2)nc1Nc1cccc(S(=O)(=O)NC(C)(C)C)c1 | 1.48% | 6.36% | 25.8% | 11% | 2.63% | 72.4% | inactive
22 | COc1cc(Oc2ccnc3cc(OC)c(OC)cc23)ccc1NC(=O)NC(C)c1nccs1 (configuration not stated) | 16.5% | 22.7% | 85.4% | 40.3% | 71.5% | 32.2% | inactive
23 | Oc1ccc(C2CNCCc3c2cc(O)c(O)c3Cl)cc1 (configuration not stated) |  | 6.63% | 65.8% | 14.2% | 7.76% | 66.9% | inactive
24 | Cc1cc(SCc2sc(-c3ccc(C(F)(F)F)cc3)nc2C)ccc1OCC(=O)O | 77.3% and 39.3% | 64.2% | 96.2% |  |  | 114% | 
25 | Cc1cc2c(C(C)C)c(O)c(O)c(C=O)c2c(O)c1-c1c(C)cc2c(C(C)C)c(O)c(O)c(C=O)c2c1O | -0.222% and 1.83% | 8.6% | 15% | 19.3% | 14.8% | 6.4% | inactive
26 | CCC(=O)N[C@H]1CC[C@H](C(=O)N(C)c2ccc(-c3nc4ccccc4o3)cc2)C1 | 35.8% | 28.4% | 65.1% | 41.7% | 33.6% | 92.1% | 
27 | O=c1n(CCCN2CCN(c3cccc(Cl)c3)CC2)nc2ccccn12 |  | 60.5% | 82.9% |  | 92.5% | 100% | inactive
28 | O=C(O)c1ccc(-c2c[nH]c3ccc(-c4ccccc4)cc23)cc1C1CCCC1 | -0.0688% |  |  |  |  |  | 
29 | CCOC(=O)C1=C[C@@]2(CC)CCCN3CCc4c(n1c1ccccc41)[C@H]32 | 25.8% [at 18.4 µM] |  |  |  |  |  | 
30 | CN(C)C(=O)c1ccc(S(=O)(=O)c2ccc(NC(=O)[C@@](C)(O)C(F)(F)F)c(Cl)c2)cc1 |  | 34.8% | 96.7% | 95.9% | 62% | 20.3% | inactive
31 | CCOc1cc(C=C2C(=O)N(c3ccccc3)N=C2C)cc(Cl)c1OCC(=O)OC | 102% | 102% | 97.3% | 106% | 98.7% | 61.6% | inactive
32 | Nc1cccc(S(=O)(=O)N2CCCN(S(=O)(=O)c3ccc4c(c3)OCCO4)CC2)c1 | 70.3% | 257% | 102% |  | 586% | 104% | 
33 | COc1cc2nccc(Oc3ccc(NC(=O)NC4CC4)c(Cl)c3)c2cc1C(N)=O | 30.9% | 17.7% | 70.8% | 30.6% | 19.2% | 5.43% | inactive
34 | Cc1oncc1C(=O)Nc1ccc(C(F)(F)F)cc1 | 95% and 87.2% | 13.7% | 102% | 61.2% |  | 63.8% | 
35 | CC(C[N+](C)(C)C)OC(N)=O (configuration not stated) |  | 102% | 101% |  | 69.1% | 120% | inactive
